This passage reports binding signal results from article PMC7819943, “Rice protein-binding microarrays: a tool to detect cis-acting elements near promoter regions in rice”.

In all, about 68,000 sequences were measured (“fluorescence intensity (a.u.)”: median about 9,100, highest 2% from about 16,000 on). The sample holds the highest values, similar sequences and a random draw of the others, so the mix is not that of the screen.

Chain of OsWRKY34 (Q0JBA9 entry or part of it): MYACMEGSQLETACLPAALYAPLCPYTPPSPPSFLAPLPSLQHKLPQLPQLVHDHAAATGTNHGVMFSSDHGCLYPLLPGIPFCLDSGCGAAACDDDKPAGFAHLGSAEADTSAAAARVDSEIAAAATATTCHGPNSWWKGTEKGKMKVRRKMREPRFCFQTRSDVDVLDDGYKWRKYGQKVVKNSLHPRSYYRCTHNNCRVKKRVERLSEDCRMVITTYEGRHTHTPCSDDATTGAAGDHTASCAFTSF

In the assay the target is OsWRKY34 (Oryza sativa, UniProt Q0JBA9 1-250). Briefly: protein-binding microarray (RPBM); PBS, 2% BSA, 51.3 ng/ul salmon testes DNA, 50 uM zinc acetate, 200 nM TF, 25 C, 1 h; high values mean tight binding. The following applies: protein: recombinant; tags: N-terminal polyhistidine and DsRed monomer fusion (pET32a); label: CyDye5-dUTP incorporated in the synthesized complementary strand; 3' TTTTT single-stranded linker to array surface; dsDNA, one strand shown. In short, it runs like this:
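The binding signal for each feature is its fluorescence intensity in arbitrary units. An Axon 4000B scanner was used to read a custom Agilent array that had been made double-stranded with Cy5-dUTP primer extension, blocked with 2% BSA, incubated at 25 °C for 1 h with 200 nM protein in PBS, 2% BSA, salmon testes DNA and 50 µM zinc acetate, and washed. The protein was an N-terminal polyhistidine–DsRed transcription factor fusion from E. coli BL21-CodonPlus, purified on Ni–NTA.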
As for “TTCTGGATCTTGACTCTTGACCAGTTCATCCACACGTGTGCGGAGTCACCTAGTGCAG”, the binding signal was 8540 fluorescence intensity (a.u.).

Turning to “ATTCATTACACCATGTTTCTTTCTTTCTTTCGAGGACCCTCGGAGTCACCTAGTGCAG”, the binding signal is 8370 fluorescence intensity (a.u.).

As to “TTGACACTGTTGACTTTTTAATATATGTTTGACTGTTCGTCGGAGTCACCTAGTGCAG”, the binding signal is 20400 fluorescence intensity (a.u.).

On to “ATTGCATCGCCCATTTCGCTCATGGATCAGTAGGTAGCCACGGAGTCACCTAGTGCAG”, for which the binding signal is 8190 fluorescence intensity (a.u.).

For “CCCTTTGTCCTGCAGTACGTTTTTCCTTGCATTTTTCTTTCGGAGTCACCTAGTGCAG”, the binding signal is 19700 fluorescence intensity (a.u.).

Take “CTTGGTTTTCTTGATTTCTTGGGTTCTTGGCTACTGGGGCCGGAGTCACCTAGTGCAG”: the binding signal was 9490 fluorescence intensity (a.u.).

Take “GTATTGAGGGCTTAATCGTGGTCGTGGGATATTATTTCATCGGAGTCACCTAGTGCAG”: the binding signal is 8390 fluorescence intensity (a.u.).

“AGTTGAGGGATCCGTTGTATCTGGTTTTGCGGTTGAAGGACGGAGTCACCTAGTGCAG”: the binding signal is 8570 fluorescence intensity (a.u.).

As for “AGAAAAGAATCTACAGTACCCACATGGCATACTCTCTTTTCGGAGTCACCTAGTGCAG”, the binding signal is 9950 fluorescence intensity (a.u.).

Consider “TTCTTGGCTTGGCTCCTCTGGTGTTCTTGTGCTCTGGGTTCGGAGTCACCTAGTGCAG”, for which the binding signal was 9970 fluorescence intensity (a.u.).

Consider “CCAAGCTTGTCGTGCCCGTATGTTCGCGTCCATCGTTGACCGGAGTCACCTAGTGCAG”, for which the binding signal is 19800 fluorescence intensity (a.u.).

For “TCGTCGGCGTCGCGTTCACGGCCGCCGTGGCCGTGGCCGTCGGAGTCACCTAGTGCAG”, the binding signal was 16500 fluorescence intensity (a.u.).

For “TACTATTTTTTCTCGTATTCATTATTTTGTGCATTATTTTCGGAGTCACCTAGTGCAG”, the binding signal is 17200 fluorescence intensity (a.u.).

As for “TTGTCAGTTTTCTCTAAACCACAGTAATTAGTCAGTTTCACGGAGTCACCTAGTGCAG”, the binding signal was 8420 fluorescence intensity (a.u.).

As to “ATGCCCATTTTGTAGCGTCGATTCTTGTTTCTGCTTGATTCGGAGTCACCTAGTGCAG”, the binding signal was 10300 fluorescence intensity (a.u.).

Regarding “ATCCGCAGACCAAGTCAACACTGCTACGTGAACACCACATCGGAGTCACCTAGTGCAG”, the binding signal was 9850 fluorescence intensity (a.u.).

“AAGGTTGGCATGACAATTCTCACTACTTGGACTAACAGTTCGGAGTCACCTAGTGCAG”: the binding signal was 8310 fluorescence intensity (a.u.).

As for “CTTATTTGTAGCTTCCTTTTTTTTTCCTTTTTCTTTTATTCGGAGTCACCTAGTGCAG”, the binding signal is 10400 fluorescence intensity (a.u.).

Consider “GGGTGGGGAGGTGGTGGTCGTCGGGCAGGTGGGGAGGATGCGGAGTCACCTAGTGCAG”, for which the binding signal is 23900 fluorescence intensity (a.u.).

Consider “GCTTGGGGTGGAATCGCGTGGACAGCGTGGGCCTCAGTCACGGAGTCACCTAGTGCAG”, for which the binding signal was 12000 fluorescence intensity (a.u.).

Consider “CGCCGCTGCCGTTGACCGTGTTCCGGCACTTCTTCACGACCGGAGTCACCTAGTGCAG”, for which the binding signal was 17400 fluorescence intensity (a.u.).

In the case of “ATGTTTGACGCCGTTGATATTTTAGCACATGTTTGACTGTCGGAGTCACCTAGTGCAG”, the binding signal was 11400 fluorescence intensity (a.u.).

With “CCTCTGGTCACGCATTCTACACAGAATCTCTGGTTTTCCCCGGAGTCACCTAGTGCAG”, the binding signal was 9500 fluorescence intensity (a.u.).

For the sequence “CCTTTTTAGTCGGACTTCTTTTTCTTTTTTACCGACTTTGCGGAGTCACCTAGTGCAG”, the binding signal is 10300 fluorescence intensity (a.u.).

“GGTCTTGCTAGTTGGCCATGTGAGAGTGAGACCGGGTCTCCGGAGTCACCTAGTGCAG”: the binding signal was 50700 fluorescence intensity (a.u.).

“TTTCGTGATTTTCCCCGGTTGGCCACTACTTTTGCGATTTCGGAGTCACCTAGTGCAG”: the binding signal was 9570 fluorescence intensity (a.u.).

“CCTCCTAGTTCCCTCGGCATGCAGACGATCTGCCAGTTTACGGAGTCACCTAGTGCAG”: the binding signal is 11700 fluorescence intensity (a.u.).

With “GAGGGGAGGGGTTTGGTTTGCTTGGACACTTTGGTTTGGTCGGAGTCACCTAGTGCAG”, the binding signal was 20100 fluorescence intensity (a.u.).

For “TTCGTGCACGCGGTCCATGCACCAGCCACCATTCCCTTCGCGGAGTCACCTAGTGCAG”, the binding signal was 8350 fluorescence intensity (a.u.).

With “GTGGGTATGGTTGACTTGACGGACGTACTACTCCATACTACGGAGTCACCTAGTGCAG”, the binding signal is 8190 fluorescence intensity (a.u.).

Take “ATCTCTAATTCTATTGGGTGCATGTATTGTACTATTTATTCGGAGTCACCTAGTGCAG”: the binding signal is 9280 fluorescence intensity (a.u.).

“CGGAGGCGAGTGGGTGGGTGGTGGTCCAGTGCGGTGGTGCCGGAGTCACCTAGTGCAG”: the binding signal was 9800 fluorescence intensity (a.u.).

For the sequence “TCCACCTTTTCATCAATATAGTCATGCATTAATACAGTCACGGAGTCACCTAGTGCAG”, the binding signal is 8670 fluorescence intensity (a.u.).

Regarding “TCTGTCCCTCAATCCCGCGACGCCGCCGCCGTTCTGCTCCCGGAGTCACCTAGTGCAG”, the binding signal is 10000 fluorescence intensity (a.u.).
